Experimental data as given in PubChem BioAssay (NCI).
Compounds without any hit were thinned out: in the full panel of roughly 83,000, 20% have a hit.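 The endpoint reported here, percent growth, reads 100 for growth as untreated, 0 for no net growth and -100 for all cells dead.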 Unmarked numbers belong to inactive results. The source made the active and inactive calls. The calls were made as follows: active = growth percent below 10; inactive = the rest.

Assays:
Assay in all cases: NCI-60 one-dose screen, 48 h (100 = growth as untreated, 0 = no growth, -100 = all killed)
Details in all cases: 10 µM unless noted
T-47D breast = tested on: T-47D breast
BT-549 breast = tested on: BT-549 breast
MDA-MB-435 melanoma = tested on: MDA-MB-435 melanoma
SW-620 colon = tested on: SW-620 colon
MCF7 breast = tested on: MCF7 breast
HCT-116 colon = tested on: HCT-116 colon
HCC-2998 colon = tested on: HCC-2998 colon
KM12 colon = tested on: KM12 colon

Row | Compound | growth (T-47D breast) | growth (BT-549 breast) | growth (MDA-MB-435 melanoma) | growth (SW-620 colon) | growth (MCF7 breast) | growth (HCT-116 colon) | growth (HCC-2998 colon) | growth (KM12 colon)
1 | O=C(COc1ccc(/C=C2\Oc3ccc4ccccc4c3C2=O)cc1)c1ccc(Cl)cc1 | 79.4% | 24.7% | 101% | 103% | 58.5% | 96.7% | 134% | 99.5%
2 | CC(=O)N1N=C(c2ccc(C(F)(F)F)cc2)CC1c1ccc2c(c1)OCO2 (stereo unspecified) | 86.2% | 93.7% | 78.2% | 88.4% | 78.6% | 45.5% | 94.3% | 89.2%
3 | CC(C)C[C@H](NC(=O)/C=C/Cn1ccc2ccccc2c1=O)B(O)O | 17.6% | 27.9% | -44.3% (active) | 24.6% | 26.5% | 16.2% | 62.5% | 37.8%
4 | O=[N+]([O-])c1ccc(N=Nc2c(Cl)cc(O)cc2Cl)cc1 | 4.24% (active) | -33.6% (active) | -24.4% (active) | -10% (active) | 1.11% (active) | -57.2% (active) | 5.82% (active) | -39.8% (active)
5 | C/C=C(/C(=C/C)c1ccc(O)cc1)c1ccc(O)cc1 | 53.5% | 40.7% | -40.2% (active) | 25.6% | 20.6% | 27% | 61.7% | 20.3%
6 | Nc1ccn(C2O[C@H](CO)[C@@H](O)[C@@H]2O)c(=O)n1 (stereo partly specified) | 80.5% | 81.2% | 45.3% | 45.9% | 24% | 32.4% | 53.5% | 58.1%
7 | Nc1ccc(N=Nc2ccccc2)cc1[N+](=O)[O-] | 59.8% | 85.4% | 101% | 93.1% | 24.1% | 91.4% | 103% | 53.2%
8 | O=C(N/N=C/c1cccc(O)c1)c1ccc(C(F)(F)F)nc1Nc1cccc(C(F)(F)F)c1 | 5.41% (active) | 1.67% (active) | 51.2% | 7.06% (active) | 3.77% (active) | -21.4% (active) | 10.2% | 8.65% (active)
9 | Cc1sc2nc(N3CCCCC3)[nH]c(=O)c2c1C | 84.2% | 99.1% | 103% | 96.2% | 96.1% | 93.2% | 98% | 102%
10 | CC1CN(/N=C/c2ccc([N+](=O)[O-])o2)C(=N)O1 (stereo unspecified) | 117% | 117% | 100% | 98.2% | 84.8% | 95.6% | 98.3% | 91.7%
11 | CN1CCN(c2nc3scc(-c4ccccc4)c3c(=O)[nH]2)CC1 | 104% | 104% | 99.7% | 95.4% | 92.5% | 91.9% | 99.5% | 94.1%
12 | CCCCCCCCN(CCO)CCCCCCCC | 97.6% | 106% | 108% | 101% | 93.5% | 104% | 114% | 110%
13 | N#Cc1ccc(-c2csc(Nc3ccc4nc5n(c(=O)c4c3)CCC5)n2)cc1 | 102% | 98.4% | 103% | 103% | 92% | 96.2% | 116% | 103%
14 | CC(C)=CCCC(C)c1ccc(C)c2c1OCN(CC1CCNCC1)C2 (stereo unspecified) | -94.4% (active) | 55.8% | 14.7% | 28% | 36.6% | -37.2% (active) | -82.1% (active) | 38.4%
15 | COCCOCCOCCOCCOc1ccc2c(c1)C(=O)c1nc3ncccc3c(=O)n1-2 | 11.3% | -95.7% (active) | -100% (active) | -100% (active) | -64.6% (active) | -32.7% (active) | -68.1% (active) | -57% (active)
16 | CC1C(=O)NC2=Nc3ccccc3C(=O)NN21 (stereo unspecified) | 81.4% | 96.9% | 111% | 97.8% | 73.9% | 90.4% | 100% | 101%

Row | Compound | growth (T-47D breast) | growth (BT-549 breast) | growth (MDA-MB-435 melanoma) | growth (SW-620 colon) | growth (MCF7 breast) | growth (HCT-116 colon) | growth (HCC-2998 colon) | growth (KM12 colon)
17 | COC(=O)[C@H]1[C@H]2C[C@@H]3c4[nH]c5cc(OC)ccc5c4CCN3C[C@H]2C[C@@H](OC(=O)/C=C/c2cc(OC)c(OC)c(OC)c2)[C@@H]1OC | 45% | 67.8% | 7.45% (active) | 61.3% | 29.1% | -28% (active) | 105% | 40.5%
18 | CC(=O)N1N=C(c2ccc(Nc3ccnc4cc(Cl)ccc34)cc2)CC1c1ccc(Cl)cc1 (stereo unspecified) | 25.5% | 54.7% | 6.15% (active) | 63.1% | 25.6% | 55.6% | 44.4% | 36.5%
19 | N=C1c2nc3n(c2C(=O)c2nc4n(c21)CCCCC4)CCCCC3 | 116% | 110% | 111% | 105% | 94.5% | 107% | 112% | 106%
20 | COc1cc2c(cc1OC)C(=O)/C(=C/c1cccc(OCC(=O)c3ccccc3)c1)C2 | 55.2% | 49.4% | 110% | 74.6% | 60.7% | 64.6% | 111% | 170%
21 | C1CCC(C(CC2CCCCN2)C2CCCCC2)CC1 (stereo unspecified) | -48.9% (active) | 41.1% | -73.8% (active) | -84.6% (active) | -62.6% (active) | -94.1% (active) | -90.6% (active) | -54.1% (active)
22 | O=C(COc1cccc(/C=C2\Oc3ccc4ccccc4c3C2=O)c1)c1ccc([N+](=O)[O-])cc1 | 64% | -81.9% (active) | 90.8% | 80% | 49.3% | 58.5% | 108% | 88.3%
23 | O=Cc1ccccc1C(=O)O | 97.2% | 102% | 96.6% | 102% | 93.7% | 99.6% | 98.1% | 97.9%
24 | Nc1ccc2c(c1)Cc1cc(Cl)c(Cl)cc1-2 | 85.3% | 60.4% | 28.1% | 38.1% | 30% | 49.5% | 66.4% | 52.2%
25 | COc1ccc(N2CCN(CC(=O)N3CCN(c4nnc(-c5ccc(Cl)cc5)c(-c5ccc(Cl)cc5)n4)CC3)CC2)cc1 | 31.6% | 66.1% | 57.5% | 69.2% | 37.3% | 29.2% | 51% | 44.7%
26 | C/C(=C\CCc1ccoc1)CC/C=C(\C)CCCN1CCOCC1 | 27.4% | 58.9% | 71.8% | 57.8% | 28.1% | 39.2% | 62.3% | 56.9%
27 | Cc1[nH]ccc2cc3nc4ccccc4c3cc12 | 27.7% | 60.3% | 33.9% | 22.1% | 7.1% (active) | 22% | 33.7% | 29%
28 | O=C1/C(=C/c2ccc(F)cc2)Cc2ccccc21 | 103% | 89.6% | 107% | 104% | 27.3% | 87.9% | 89.9% | 106%
29 | CCCCCN1C(=O)CCC1=O | 95.5% | 103% | 102% | 111% | 98.4% | 105% | 103% | 94.5%
30 | O=C(COc1cccc(/C=C2\Cc3ccccc3C2=O)c1)c1ccc(Cl)cc1 | 80% | 99.4% | 114% | 97.2% | 78% | 100% | 102% | 105%
31 | O=C(CN1CCN(c2ccc(Cl)cc2)CC1)N1CCN(c2nnc(-c3ccc(Cl)cc3)c(-c3ccc(Cl)cc3)n2)CC1 | 52.4% | 89.3% | 73.4% | 80.6% | 56.7% | 47.2% | 84.9% | 63%
32 | FCc1ncc(-c2ccc(C(F)(F)F)cc2)c(NC2CCCCCC2)n1 | -10.9% [100 µM] (active) | -50.1% [100 µM] (active) | -6.34% [100 µM] (active) | 4.08% [100 µM] (active) | 1.01% [100 µM] (active) | -2.53% [100 µM] (active) | 13.4% [100 µM] | -59.8% [100 µM] (active)
